In PubChem BioAssay (NCATS) one finds Potency data, which are given here for 25 molecules.

Results filed as inconclusive are left out. Values without a mark were called inactive. Calls of active or inactive are those of the source. Calls come from the whole dose curve.

What all share (details): outcome: dose series up to 57.1 µM unless noted
A short description of assay [1]: Primary qHTS for inhibitors of SARS-S pseudo-typed particle cell entry (AID 1479145). Note: nearly all actives have a fitted effect of over 45% in size.
A short description of assay [2]: Primary qHTS for Huh7 cytotoxicity: counterscreen for inhibitors of MERS-S pseudotyped particle cell entry (AID 1479147). Note: potency is the fitted concentration of half-maximal effect.
A short description of assay [3]: Primary qHTS for inhibitors of MERS-S pseudo-typed particle cell entry (AID 1479149). Note: nearly all actives have a fitted effect of over 60% in size.
Assay [4] can be described thus: Primary qHTS for Vero E6 cytotoxicity: counterscreen for inhibitors of SARS-S pseudo-typed particle cell entry (AID 1479150). Note: potency is the fitted concentration of half-maximal effect.
The nature of assay [5]: Cytotoxicity counterscreen for inhibitors of SARS-CoV-2 cell entry (AID 1645845). Note: nearly all actives have a fitted effect of over 50% in size. Note: potency is the fitted concentration of half-maximal effect. Put shortly: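 Expi293F/hACE2 cells seeded overnight; cpd pin-transferred in DMSO, 1 h preincubation, + media, 48 h 37 C 5% CO2; ATPLite 1step luminescence; normalized to cells and no cells.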

Take `CCOC(=O)CCC(=O)O[C@H]1[C@H](O[C@@H]2[C@@H](C)[C@H](O[C@H]3C[C@@](C)(OC)[C@@H](O)[C@H](C)O3)[C@@H](C)C(=O)O[C@H](CC)[C@@](C)(O)[C@H](O)[C@@H](C)C(=O)[C@H](C)CC2(C)O)O[C@H](C)C[C@@H]1N(C)C` (stereo not given in full): the Potency entry in assay [1], in assay [2], in assay [3], in assay [4] and in assay [5] was “inactive” throughout.
On to `CCCCCc1ccc(C)cc1O`, for which the Potency result in assay [1], in assay [2], in assay [3], in assay [4] and in assay [5] was “inactive” in each case.
Turning to `CC(C)OC(=O)Nc1ccc2nc(-c3cscn3)[nH]c2c1`, the Potency result in assay [1] and in assay [3] was “inactive” in each case. For the same molecule, the Potency in assay [2] was 10 µM (active); in assay [4], 8.91 µM (active); in assay [5], 7.08 µM (active).
On to `Cc1cc(Nc2ccccc2C(=O)O)ccc1Cl`, for which the Potency entry in assay [1], in assay [2], in assay [3], in assay [4] and in assay [5] was “inactive” each time.
As for `OC[C@H]1OC(O)C[C@@H](O)[C@@H]1O` (stereo not given in full), the Potency result in assay [1], in assay [2], in assay [3], in assay [4] and in assay [5] was “inactive” in each case.
On to `CN(CC(O)CO)C(=O)c1c(I)c(NC(=O)C(CO)CO)c(I)c(C(=O)N(C)CC(O)CO)c1I` (stereo not given), for which the Potency result in assay [1], in assay [2], in assay [3], in assay [4] and in assay [5] was “inactive” throughout.
For `CCCCC(CC)COC(=O)CC(C(=O)OCC(CC)CCCC)S(=O)(=O)O` (stereo not given), the Potency result in assay [1], in assay [2], in assay [3], in assay [4] and in assay [5] was “inactive” in each case.
For the molecule `C[N+]1(C)C2CC[C@H]1CC(OC(=O)C(O)c1ccccc1)C2` (stereo not given in full), the Potency entry in assay [1], in assay [2], in assay [3], in assay [4] and in assay [5] was “inactive” throughout.
For `O=S(=O)(O)CCCS(=O)(=O)O`, the Potency entry in assay [1], in assay [2], in assay [3], in assay [4] and in assay [5] was “inactive” in each case.
In the case of `NS(=O)(=O)c1ccc(-n2nc(C(F)(F)F)cc2-c2ccc(F)cc2)cc1`, the Potency entry in assay [1], in assay [2], in assay [3], in assay [4] and in assay [5] was “inactive” throughout.
Take `CCO/N=C(\C(=O)N[C@@H]1C(=O)N2C(C(=O)O)=C(Sc3nc(-c4cc[n+](C)cc4)cs3)CS[C@H]12)c1nsc(NP(=O)(O)O)n1`: the Potency result in assay [1], in assay [2], in assay [3], in assay [4] and in assay [5] was “inactive” throughout.
Take `C=CC[N@@+]12CC[C@]34c5ccccc5N5/C=C6\C7N(/C=C(\C53)[C@@H](C[C@@H]41)/C(=C/CO)C2)c1ccccc1[C@@]71CC[N@@+]2(CC=C)C/C(=C\CO)[C@@H]6C[C@@H]12` (stereo not given in full): the Potency result in assay [1], in assay [2], in assay [3], in assay [4] and in assay [5] was “inactive” in each case.
Turning to `CCCC[C@H](C)C[C@H](O)/C=C/[C@H]1[C@H](O)CC(=O)[C@@H]1CCCC/C=C/C(=O)O`, the Potency entry in assay [1], in assay [2], in assay [3], in assay [4] and in assay [5] was “inactive” each time.
Turning to `NC(=O)[C@@H]1CC[C@@H]2CN1C(=O)N2OS(=O)(=O)O`, the Potency entry in assay [1], in assay [2], in assay [3], in assay [4] and in assay [5] was “inactive” in each case.
For the molecule `NCCCC[C@H](NC(=O)[C@@H]1CCCN1C(=O)[C@@H]1CSSC[C@H](N)C(=O)N[C@@H](Cc2ccccc2)C(=O)N[C@@H](Cc2ccccc2)C(=O)N[C@@H](CCC(N)=O)C(=O)N[C@@H](CC(N)=O)C(=O)N1)C(=O)NCC(N)=O`, the Potency result in assay [1], in assay [2], in assay [3], in assay [4] and in assay [5] was “inactive” in each case.
As to `CC1(C)S[C@@H]2[C@H](NC(=O)C(C(=O)Oc3ccc4c(c3)CCC4)c3ccccc3)C(=O)N2[C@H]1C(=O)O` (stereo not given in full), the Potency entry in assay [1], in assay [2], in assay [3], in assay [4] and in assay [5] was “inactive” each time.
Turning to `CCCCCCCCCCCCCCCC(=O)OC[C@@H](O)[C@H]1OC[C@H](O)[C@H]1O`, the Potency entry in assay [1], in assay [2], in assay [3], in assay [4] and in assay [5] was “inactive” throughout.
For the molecule `CO[C@@H]1[C@@H](O[C@@H]2O[C@H](C)[C@@H](O[C@H]3C[C@@](C)(O)[C@H](O)[C@H](C)O3)[C@H](N(C)C)[C@H]2O)[C@@H](CC=O)C[C@@H](C)[C@@H](O[C@H]2CC[C@H](N(C)C)[C@@H](C)O2)/C=C/C=C/C[C@H](C)OC(=O)C[C@H]1O`, the Potency result in assay [1], in assay [2], in assay [3], in assay [4] and in assay [5] was “inactive” throughout.
On to `CCc1ccc(Nc2c(F)c(F)cc(F)c2F)c(CC(=O)O)c1`, for which the Potency result in assay [1], in assay [2], in assay [3], in assay [4] and in assay [5] was “inactive” in each case.
For the molecule `COc1ccc(CCNCC(O)COc2cccc(C)c2)cc1OC` (stereo not given), the Potency entry in assay [1], in assay [2], in assay [3], in assay [4] and in assay [5] was “inactive” throughout.
On to `CC(C)C[C@H](NC(=O)[C@@H](Cc1c[nH]c2ccccc12)NC(=O)[C@H](Cc1ccc(O)cc1)NC(=O)[C@H](CO)NC(=O)[C@H](Cc1c[nH]c2ccccc12)NC(=O)[C@H](Cc1cnc[nH]1)NC(=O)[C@@H]1CCC(=O)N1)C(=O)N[C@@H](CCCN=C(N)N)C(=O)N1CCC[C@H]1C(=O)NCC(N)=O`, for which the Potency result in assay [1], in assay [2], in assay [3], in assay [4] and in assay [5] was “inactive” in each case.
Turning to `O=[N+]([O-])c1ccc(/C=C/c2cccc(CO)n2)o1`, the Potency entry in assay [1], in assay [2], in assay [3], in assay [4] and in assay [5] was “inactive” each time.
With `CC[C@H]1OC(=O)C[C@@H](O)[C@H](C)[C@@H](OC2OC(C)C(O)C(N(C)C)C2O)[C@@H](CCN2CCCCC2)C[C@@H](C)C(=O)/C=C/C(C)=C/[C@@H]1CN1CCCCC1` (stereo not given in full), the Potency entry in assay [1], in assay [2], in assay [3], in assay [4] and in assay [5] was “inactive” in each case.
Turning to `C[C@@H]1CCC[C@H](C)N1NC(=O)c1ccc(Cl)c(S(N)(=O)=O)c1`, the Potency entry in assay [1], in assay [2], in assay [3], in assay [4] and in assay [5] was “inactive” in each case.
For the molecule `CCOC(=O)COc1ccc2c(=O)cc(-c3ccccc3)oc2c1`, the Potency result in assay [1], in assay [2], in assay [3], in assay [4] and in assay [5] was “inactive” each time.
